Assay outcomes (PubChem)
HT1080 IDH1KD tx – toxicity to HT-1080 IDH1 knockdown cells (counter line); Potency, µM (top dose mostly 46.1 µM), actives largely listed as cytotoxic; actives 2% (n = 360,000); HT-1080 IDH1 knockdown viability, ATP luminescence, 48 h
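Using the IDH1-knockdown HT-1080 line run in the same batch and compound series as the NT line, viability after 48 h at 37 °C was determined by CellTiter-Glo luminescence and expressed as % activity.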
HT1080-NT tox – kills 2HG-producing HT-1080-NT fibrosarcoma cells; HT-1080-NT fibrosarcoma viability, CellTiter-Glo ATP luminescence, 48 h; Potency, µM (series often up to 46.1 µM), actives largely listed as cytotoxic; actives 1.6% (n = 360,000);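 further: NT is the 2HG producing partner of a matched IDH1 knockdown line; nearly all actives have a fitted effect of over 55% in size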
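750 cells/well, RPMI + 5% FBS; 2 h settle, compound pin-transfer, 48 h at 37 degrees C. CellTiter-Glo 10 min RT, luminescence. Normalized to DMSO and media-only wells.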
IL-1B inflam inh – blocks inflammasome-driven IL-1 beta release; actives 4.7% (n = 360,000); activity change, % at 57.5 µM; THP-1 LPS/ATP IL-1B secretion, AlphaLISA, 16 h; active compounds read low; in the data active means activity change below about -50%; inconclusive means mostly about -30% to -49%
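THP-1 cells pretreated 1 hr with compounds (up to 57.5 uM final), then stimulated with LPS (250 ng/mL final) plus ATP (1.25 mM final); secreted IL-1B measured by AlphaLISA after 16 hr, decreased signal indicating inhibition.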
TDP1 cell noCPT – qHTS for Inhibitors of human tyrosyl-DNA phosphodiesterase 1 (TDP1): qHTS in cells in absence of CPT | actives 15% (n = 420,000) | DT40 Tdp1-/- hTDP1 cells, no CPT, ATP luminescence, 48 h | AID 686978, 2013 | Potency, µM (doses to about 46.2 µM), usual class: inhibitors; further: nearly all actives have a fitted effect of over 55% in size
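Cells were dispensed at 400 per well, compounds added by pin tool, plates incubated ≥48 hr at 37 °C, then CellTiter-Glo added for 30 min at room temperature before luminescence reading. Line: DT40 Tdp1-/- complemented with hTDP1; camptothecin omitted.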
TDP1 cell CPT – growth inhibition of DT40 Tdp1-/-;hTDP1 cells with camptothecin (screen for TDP1 inhibitors); chicken DT40 Tdp1-/-;hTDP1 cells + 20 nM CPT, ATP luminescence, 48 h; Potency, µM (titrated, usually from 46.2 µM), usual class: inhibitors; actives 12% (n = 420,000); further: nearly all actives have a fitted effect of over 55% in size
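Chicken DT40 Tdp1-/- cells stably complemented with human TDP1 were seeded at 400 cells/well in medium containing 20 nM camptothecin, exposed to pin-transferred compounds, and grown at 37 °C for at least 48 hr. Viability was read as ATP luminescence.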
Each line names hits and unclear results; the compound was inactive in the other large screens; ! = repeats disagree. This is a sample that favours compounds with a hit; in the whole collection about 19% have one here. Unless noted, the call rests on the fitted dose curve; in most records, active means well fitted curve in the direction sought with a large enough effect; inconclusive means small, poorly fitted or top-dose-only effect, or another doubt; inactive means no such curve, though single readings can be large; an effect the other way counts as inactive or inconclusive.

COC(=O)c1ccc(N2C(=O)CC(N3CCC(n4c(=O)[nH]c5ccccc54)CC3)C2=O)cc1 (configuration not stated)	TDP1 cell CPT inconclusive
COC(=O)C1=C(c2cccc(OC)c2OC)C[C@@H]2CC[C@H]1N2C(=O)N1CCCCC1	TDP1 cell CPT inconclusive (no result: TDP1 cell noCPT)
Cc1ccc(Cn2c(SCc3ccc(C(=O)NC4CCCC4)cc3)nc3ccncc32)cc1	TDP1 cell noCPT 16.4µM, TDP1 cell CPT inconclusive (no result: HT1080 IDH1KD tx, HT1080-NT tox, IL-1B inflam inh)
COC(=O)[C@@H]1[C@@H](C(=O)OC)C2(c3ccccc3-c3ccccc32)N(c2ccc(Cl)cc2)N1C#N	HT1080 IDH1KD tx 5.8µM, HT1080-NT tox 4.61µM, IL-1B inflam inh -99.2, TDP1 cell noCPT 2.59µM, TDP1 cell CPT 2.59µM
Cc1ccc(-c2nc3ccccc3c(=O)n2-c2ccc(O)cc2)cc1	TDP1 cell noCPT 4.11µM, TDP1 cell CPT 2.59µM
COc1ccc(-n2nnnc2C(c2ccccc2)N2CCC(n3c(=O)[nH]c4ccccc43)CC2)cc1 (configuration not stated)	HT1080 IDH1KD tx inconclusive, HT1080-NT tox inconclusive, IL-1B inflam inh inconclusive, TDP1 cell noCPT 15µM, TDP1 cell CPT 16µM
CCN(CCNc1ccc([N+](=O)[O-])c2cccnc12)S(=O)(=O)c1ccccc1	none
N#CC1=C(N)Oc2c(c(=O)oc3ccccc23)C1c1ccc([N+](=O)[O-])o1 (configuration not stated)	TDP1 cell noCPT inconclusive
O=c1[nH]c(=S)n(C2CC2)c(O)c1/C=N/Nc1ccccc1	HT1080 IDH1KD tx 2.31µM, HT1080-NT tox inconclusive
O=C1NC2C(O)C(O)C(O)C(O)C2c2cc3c(c(O)c21)OCO3 (configuration not stated)	HT1080 IDH1KD tx 0.23µM, HT1080-NT tox 0.46µM, IL-1B inflam inh -103, TDP1 cell noCPT 0.073µM, TDP1 cell CPT 0.16µM
O=C1C2CCN(CC2)[C@@H]1Cc1ccc2ccccc2c1O	TDP1 cell noCPT inconclusive, TDP1 cell CPT inconclusive
O=C1NC(=O)N(C2CCCCC2)C(=O)C1C1c2ccccc2C(=O)N1Cc1ccccc1 (configuration not stated)	none
O=C1NC2C(=CC(O)C(O)C2O)c2cc3c(c(O)c21)OCO3 (configuration not stated)	HT1080 IDH1KD tx 0.15µM, HT1080-NT tox 0.73µM, IL-1B inflam inh -117, TDP1 cell noCPT 0.092µM, TDP1 cell CPT 0.058µM
O=C1NC2C(=CC(O)C(O)C2O)c2cc3c(cc21)OCO3 (configuration not stated)	HT1080 IDH1KD tx 1.2µM, HT1080-NT tox inconclusive, IL-1B inflam inh -101, TDP1 cell noCPT 0.29µM, TDP1 cell CPT 0.41µM
COc1ccc(-n2nnnc2C(c2cccs2)N2CCC(n3c(=O)[nH]c4ccccc43)CC2)cc1 (configuration not stated)	HT1080 IDH1KD tx inconclusive, HT1080-NT tox inconclusive, TDP1 cell noCPT 13µM, TDP1 cell CPT 12µM
COc1ccc(-n2c(O)c(/C=C3\C=Nc4ccc(Br)cc43)c(=O)[nH]c2=O)cc1	TDP1 cell noCPT inconclusive, TDP1 cell CPT inconclusive
CCOC(=O)[C@]12Cc3cc(OC)ccc3[C@H]1N(CCC(=O)OC)C(=O)c1cc(OC)ccc12	HT1080 IDH1KD tx inconclusive, HT1080-NT tox inconclusive, IL-1B inflam inh -54, TDP1 cell noCPT 15µM, TDP1 cell CPT inconclusive
CCCNc1nc2c(c(=O)[nH]c(=O)n2C)n1Cc1ccc(F)cc1	TDP1 cell noCPT inconclusive, TDP1 cell CPT inconclusive
Cc1cc(=O)oc2cc(Oc3ccc([N+](=O)[O-])cc3C(F)(F)F)ccc12	TDP1 cell noCPT inconclusive, TDP1 cell CPT inconclusive
COC(=O)C[C@]1(C(=O)OC)CN(C#N)N(c2ccc(Cl)cc2)C12c1ccccc1-c1ccccc12	HT1080 IDH1KD tx 4.11µM, HT1080-NT tox 10.3µM, IL-1B inflam inh -105.4, TDP1 cell noCPT 0.92µM, TDP1 cell CPT 1.03µM
CCc1cc2c(s1)NC(=O)CN=C2c1cccs1	TDP1 cell noCPT inconclusive, TDP1 cell CPT inconclusive
COc1cc(C(=O)Nc2ccc(Br)cc2C(=O)c2ccccc2)cc(OC)c1OC	none
Cc1oc(-c2ccccc2Cl)nc1CN1C(=O)CN=C(c2ccccc2)c2ccccc21	IL-1B inflam inh inconclusive, TDP1 cell noCPT 21µM, TDP1 cell CPT inconclusive
O=C(Cc1c[nH]c2ccccc12)NNCc1ccc(N(CCCl)CCCl)cc1	TDP1 cell noCPT 0.92µM, TDP1 cell CPT 0.52µM
CC(=O)OC1(c2ccccc2)CCN(CCc2ccccc2)CC1	TDP1 cell noCPT 22µM, TDP1 cell CPT inconclusive (no result: HT1080 IDH1KD tx, HT1080-NT tox, IL-1B inflam inh)
CCCN(CCC)c1c([N+](=O)[O-])cc(S(N)(=O)=O)cc1[N+](=O)[O-]	TDP1 cell noCPT 30.6µM, TDP1 cell CPT inconclusive (no result: HT1080 IDH1KD tx, HT1080-NT tox, IL-1B inflam inh)
Cc1cccc(C)c1-n1nnnc1C(c1cc2ccccc2o1)N1CCC(n2c(=O)[nH]c3ccccc32)CC1 (configuration not stated)	HT1080 IDH1KD tx inconclusive, HT1080-NT tox inconclusive, TDP1 cell noCPT 1.3µM, TDP1 cell CPT 1.5µM
CC(C)c1ccc(NC(=O)c2ccc(F)c(S(=O)(=O)N3CCc4ccccc4C3)c2)cc1	TDP1 cell noCPT 5.17µM, TDP1 cell CPT 4.61µM (no result: HT1080 IDH1KD tx, HT1080-NT tox, IL-1B inflam inh)
O=c1c2ccccc2nc(-c2cccs2)n1-c1cnccn1	none
O=C(N/N=C/c1cc(Br)c(Br)s1)c1ccncc1	TDP1 cell noCPT 9.2µM, TDP1 cell CPT 13µM
CN1C(=O)C(O)N=C(c2ccccc2)c2ccccc21 (configuration not stated)	none
O=c1[nH]c(=O)n(-c2ccccc2F)c(O)c1/C=C1\C=Nc2ccccc21	TDP1 cell noCPT 20.6µM, TDP1 cell CPT 16.4µM
O=C(Cn1nc(-c2ccc(Cl)cc2)ccc1=O)N1CCC2(CC1)OCCO2	none
O=c1c2ccccc2nc(Cc2ccccc2)n1-c1ccccc1	TDP1 cell noCPT 14.6µM, TDP1 cell CPT inconclusive
O=c1[nH]c(=S)n(C2CC2)c(O)c1/C=N/Nc1cccc2ccccc12	TDP1 cell noCPT inconclusive, TDP1 cell CPT 16.4µM
Cc1ccccc1-n1c(O)c(/C=N/NC(=O)c2ccncc2)c(=O)[nH]c1=O	none
N#CCCn1cc(C(=O)O)c(-c2cccc([N+](=O)[O-])c2)n1	none
O=[N+]([O-])c1ccc(NCc2ccc(Cl)cc2)c2ccncc12	IL-1B inflam inh -57, TDP1 cell noCPT 21µM, TDP1 cell CPT 23µM
CC(C)CCC1(CCO)C(=O)NC(=S)NC1=O	none
COC(=O)C1=C(c2ccc(F)cc2F)C[C@@H]2CC[C@H]1N2C(=O)N1CCCCC1	TDP1 cell noCPT 18µM, TDP1 cell CPT 13µM
